Measurements from PubChem BioAssay AID1347145 (National Center for Advancing Translational Sciences (NCATS), 2019).
Records with an inconclusive call do not appear. Calls of active or inactive are those of the source. The call rests on the fitted dose curve; in most records, active means well fitted inhibition curve with a large enough effect; inconclusive means small, poorly fitted or top-dose-only effect; inactive means no such curve, though single readings can be large or run the other way.

Each compound was assayed against N-terminal Xaa-Pro-Lys N-methyltransferase 1 (Homo sapiens) (UniProt Q9BV86) (assay: qHTS Assay for Inhibitors of N-terminal methyltransferase 1 (NTMT1): MTaseGlo Assay Confirmatory Screen, Round 1). Conditions: Recombinant NTMT1, MTase-Glo SAH luminescence; series mostly up to 57.1 µM.
N-terminal Xaa-Pro-Lys N-methyltransferase 1 (Homo sapiens), sequence (Q9BV86 whole entry, looked up): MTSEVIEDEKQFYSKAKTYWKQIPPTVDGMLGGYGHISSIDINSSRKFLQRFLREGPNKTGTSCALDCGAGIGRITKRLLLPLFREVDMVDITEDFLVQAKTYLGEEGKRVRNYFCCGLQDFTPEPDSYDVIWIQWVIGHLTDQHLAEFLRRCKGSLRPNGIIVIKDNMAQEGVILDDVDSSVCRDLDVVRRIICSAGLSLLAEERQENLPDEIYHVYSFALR
Procedure, shortened: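 Luminescence from MTase-Glo conversion of SAH to ATP measured activity after a 30 min RT reaction with 1 µM SPKRIA substrate, 100 µM SAM and 125 nM enzyme. Normalization used no-enzyme and DMSO controls, followed by Hill fitting.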

Potency, inactive:
Nc1ncnc2c1ncn2[C@@H]1O[C@H](COP(=O)(O)OP(=O)(O)OP(=O)(O)OP(=O)(O)OC[C@@H]2O[C@H](n3cnc4c(N)ncnc43)[C@@H](O)C2O)C(O)[C@H]1O (some centres not stated), COc1cc2c(NC3CCN(C)CC3)nc(N3CCCN(C)CC3)nc2cc1OCCN(C)C, Nc1nc(=S)c2ncn([C@@H]3O[C@H](CO)[C@@H](O)[C@H]3O)c2[nH]1, OCC1OC(n2cnc3c(=S)nc[nH]c32)C(O)C1O (configuration not stated), Nc1nc2c(ncn2[C@@H]2O[C@H](CO)[C@@H](O)[C@H]2O)c(=O)[nH]1, Nc1ncnc2c1ncn2[C@@H]1O[C@H](C(=O)N2CCN(CC(=O)Nc3cccc4c3CNC4=O)CC2)[C@@H](O)[C@H]1O, Nc1ncnc2c1ncn2[C@@H]1O[C@H](COP(=O)(O)OP(=O)(O)OP(=O)(O)OP(=O)(O)OC[C@@H]2O[C@H](n3cnc4c(N)ncnc43)[C@@H](O)[C@H]2O)[C@@H](O)[C@H]1O, COc1cc2c(NC3CCN(C(C)C)CC3)nc(N3CCCN(C(C)C)CC3)nc2cc1OCCOCCN(C)C, COC1C(CO)OC(n2cnc3c(=O)[nH]cnc32)C1O (configuration not stated), COc1cc2nc(N3CCN(C)CC3)nc(NC3CCN(C)CC3)c2cc1OC, COc1cc2c(NC3CCN(C)CC3)nc(N3CCCN(C)CC3)nc2cc1OCCCN1CCOCC1, Cc1cc(C)c(CNC(=O)c2cc(-c3ccc(CN4CCOCC4)cc3)cc3c2cnn3C2CCCC2)c(=O)[nH]1, CNc1ncnc2c1ncn2[C@@H]1O[C@H](CO)[C@@H](O)[C@H]1O, OC[C@H]1O[C@@H](n2cnc3c(NC4CCCCC4)ncnc32)[C@H](O)[C@@H]1O, COc1cc2c(NC3CCN(C)CC3)nc(N3CCN(C)CC3)nc2cc1OCCCN(C)C, COc1cc2c(NC3CCN(C)CC3)cc(N3CCCCN(C)CC3)cc2cc1OCCOCCN(C)C, C/C(=C\CNc1ncnc2c1ncn2[C@@H]1O[C@@H](CO)[C@@H](O)[C@H]1O)CO, COc1cc2c(NC3CCN(C)CC3)nc(N3CCCN(C)CC3)nc2cc1OCC1CCNCC1, Nc1nc(=S)c2ncn([C@H]3O[C@@H](CO)[C@@H](O)[C@@H]3O)c2[nH]1, Cc1ccccc1CNc1ncnc2c1ncn2[C@@H]1O[C@H](CO)[C@@H](O)[C@H]1O, NC(=S)c1ccc[n+]([C@@H]2O[C@@H](COP(=O)([O-])OP(=O)(O)OC[C@H]3O[C@@H](n4cnc5c(N)ncnc54)[C@H](OP(=O)(O)O)[C@@H]3O)C(O)C2O)c1 (some centres not stated), COc1cc2c(NC3CCN(C(C)C)CC3)nc(N3CCCN(C)CC3)nc2cc1OCCCN1CCCC1, Nc1nc(Nc2ccccc2)nc2c1ncn2[C@@H]1O[C@@H](CO)[C@H](O)[C@H]1O, N#Cc1ccc(COC[C@H]2O[C@@H](n3c(NCc4ccc(Cl)c(Cl)c4)nc4c(N)ncnc43)[C@@H](O)[C@@H]2O)cc1, COc1cc2c(NC3CCN(C)CC3)nc(N3CCCN(C)CC3)nc2cc1O, Nc1ncnc2c1ncn2[C@H]1C[C@H](O)[C@@H](CO)O1, COc1cc2nc(N3CCN(C)CC3)nc(NCCCN(C)C)c2cc1OC, CNc1nc(N2CCN(C)CC2)nc2cc(OC)c(OC)cc12, COc1cc2c(NC3CCN(C4CCCCC4)CC3)nc(N3CCCCCC3)nc2cc1OCCCN1CCCCC1, O=C(Nc1ncnc2c1ncn2[C@@H]1O[C@@H]2COP(=O)(O)O[C@H]2[C@H]1O)c1ccccc1, CC(C)(COP(=O)(O)OP(=O)(O)OC[C@H]1O[C@@H](n2cnc3c(N)ncnc32)[C@H](O)[C@@H]1OP(=O)(O)O)[C@H](O)C(=O)NCCC(=O)NCCS, COc1cc2nc(N3CCN(C)CC3)nc(NC3CCCCC3)c2cc1OC, Nc1ncnc2c1ncn2[C@@H]1O[C@H](COP(=O)(O)O)[C@@H](O)[C@H]1O, COc1cc2nc(N3CCN(C(N)=O)CC3)nc(NC3CC3)c2cc1OC, Nc1nc2c(ncn2[C@@H]2O[C@H](CO)[C@@H](O)[C@@H]2O)c(=O)[nH]1, COc1cc2nc(N3CCN(C)CC3)nc(NC3CCCC3)c2cc1OC, Cn1cnc2c(ncn2[C@@H]2O[C@H](CO)[C@@H](O)[C@H]2O)c1=N
